Consider twelve compounds from ChEMBL document CHEMBL3988442, “University of Dundee, Small-Polar-MMV Screening Library” (2021).

For part of these data: Results with a measured potency or affinity are listed apart.

Common to all, as to set-up: scale not given: direction of the effect not stated beside the values
Assay [1] addresses Protein translocase subunit SecA (Escherichia coli (strain K12)) (UniProt P10408). Briefly: Assay to Identify E. coli SecA ATPase Inhibitors. It counts as functional. The following applies: 30 µM.
The target in assay [2] is T1, Ubiquitin-activating enzyme e1, putative (Leishmania donovani (strain BPK282A1)) (UniProt E9BSI1).
T1 sequence (whole entry): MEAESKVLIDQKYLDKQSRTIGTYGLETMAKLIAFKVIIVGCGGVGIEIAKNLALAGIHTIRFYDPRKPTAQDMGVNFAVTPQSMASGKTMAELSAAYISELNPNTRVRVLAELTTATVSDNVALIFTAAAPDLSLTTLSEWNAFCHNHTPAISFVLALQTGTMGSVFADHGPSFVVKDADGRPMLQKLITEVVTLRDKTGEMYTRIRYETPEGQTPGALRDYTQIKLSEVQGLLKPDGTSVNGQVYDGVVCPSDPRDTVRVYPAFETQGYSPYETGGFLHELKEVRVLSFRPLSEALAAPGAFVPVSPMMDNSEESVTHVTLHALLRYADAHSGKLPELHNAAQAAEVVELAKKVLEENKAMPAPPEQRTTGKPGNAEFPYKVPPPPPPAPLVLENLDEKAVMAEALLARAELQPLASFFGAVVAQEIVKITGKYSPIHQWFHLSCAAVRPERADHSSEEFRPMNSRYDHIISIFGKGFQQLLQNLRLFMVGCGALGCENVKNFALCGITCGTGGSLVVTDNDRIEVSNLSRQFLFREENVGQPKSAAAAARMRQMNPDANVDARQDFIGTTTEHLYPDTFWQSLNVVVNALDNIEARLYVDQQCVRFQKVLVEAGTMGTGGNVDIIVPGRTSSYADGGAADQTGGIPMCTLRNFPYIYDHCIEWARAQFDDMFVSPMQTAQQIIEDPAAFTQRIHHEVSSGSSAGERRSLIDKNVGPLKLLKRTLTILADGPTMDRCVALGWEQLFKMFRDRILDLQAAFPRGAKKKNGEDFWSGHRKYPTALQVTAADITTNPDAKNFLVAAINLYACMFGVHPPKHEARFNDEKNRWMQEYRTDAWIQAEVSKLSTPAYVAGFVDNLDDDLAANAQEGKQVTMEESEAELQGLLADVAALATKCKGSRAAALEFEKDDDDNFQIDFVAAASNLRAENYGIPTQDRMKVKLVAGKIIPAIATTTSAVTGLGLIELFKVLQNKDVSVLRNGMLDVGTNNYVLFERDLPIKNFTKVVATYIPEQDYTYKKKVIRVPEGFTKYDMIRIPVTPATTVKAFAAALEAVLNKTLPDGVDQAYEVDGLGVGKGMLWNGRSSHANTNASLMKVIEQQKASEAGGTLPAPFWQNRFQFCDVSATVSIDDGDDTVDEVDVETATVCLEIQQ
Briefly: Leishmania donovani Ubiquitin Activating Enzyme (LdE1). Type of assay: functional. Particulars: 30 µM.

Assay [3] concerns the target Sialic acid-binding Ig-like lectin 9 (Homo sapiens) (UniProt Q9Y336). Kind of assay: Hs-Siglec9 ALPHAscreen SOP 20170721. Particulars: 10 µM.
The test system of the next assay is Trypanosoma cruzi. Kind of assay: Trypanosoma cruzi phosphomannomutase and mannose-1-phosphate guanylyltransferase assay. It counts as functional. The following applies: 10 µM.
Assay [4] has as its target T2, Arginase-2, mitochondrial (Homo sapiens) (UniProt P78540).
T2 sequence (whole entry): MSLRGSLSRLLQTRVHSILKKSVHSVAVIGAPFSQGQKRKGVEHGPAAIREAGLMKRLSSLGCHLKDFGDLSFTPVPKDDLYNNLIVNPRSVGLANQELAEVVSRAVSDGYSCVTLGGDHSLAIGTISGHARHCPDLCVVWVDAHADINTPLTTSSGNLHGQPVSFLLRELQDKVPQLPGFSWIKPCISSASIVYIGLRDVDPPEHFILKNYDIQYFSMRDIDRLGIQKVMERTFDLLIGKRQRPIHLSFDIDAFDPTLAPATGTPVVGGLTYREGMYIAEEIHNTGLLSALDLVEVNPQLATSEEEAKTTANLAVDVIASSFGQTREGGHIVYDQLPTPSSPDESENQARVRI
Kind of assay: in vitro enzyme assay to detect the production of urea directly proportional to the activity of Arginase II. Further: in the data most compounds retested in dose-response had high values. The following applies: 33.3 µM. Type of assay: functional.

In assay [5] the target is T3, Proteasome subunit beta (Trypanosoma cruzi) (UniProt O96673).
T3 sequence (whole entry): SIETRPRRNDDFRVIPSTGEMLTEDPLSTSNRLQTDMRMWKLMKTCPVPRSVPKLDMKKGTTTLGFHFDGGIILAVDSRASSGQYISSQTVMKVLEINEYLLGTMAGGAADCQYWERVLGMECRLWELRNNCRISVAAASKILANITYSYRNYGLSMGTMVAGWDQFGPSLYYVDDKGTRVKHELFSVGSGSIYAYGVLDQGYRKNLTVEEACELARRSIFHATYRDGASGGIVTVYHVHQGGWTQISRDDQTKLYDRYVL
Kind of assay: Trypanosoma cruzi proteasome chymotrypsin-like activity (TcProtChymo) assay. Further: in the data most compounds retested in dose-response had high values. It counts as functional. Particulars: 9.37 µM.

The next assay is filed under the species Homo sapiens. Kind of assay: To identify inhibition of the IFN signalling (Jak-Stat) pathway via expression of an eGFP reporter gene under the control of an IFN-stimulated response element (ISRE) containing MxA promoter. It counts as functional. The following applies: 30 µM.
Assay [6] has as its target T4, Tyrosyl-tRNA synthetase, putative (Trypanosoma cruzi (strain CL Brener)) (UniProt Q4DSP6).
T4 sequence (whole entry): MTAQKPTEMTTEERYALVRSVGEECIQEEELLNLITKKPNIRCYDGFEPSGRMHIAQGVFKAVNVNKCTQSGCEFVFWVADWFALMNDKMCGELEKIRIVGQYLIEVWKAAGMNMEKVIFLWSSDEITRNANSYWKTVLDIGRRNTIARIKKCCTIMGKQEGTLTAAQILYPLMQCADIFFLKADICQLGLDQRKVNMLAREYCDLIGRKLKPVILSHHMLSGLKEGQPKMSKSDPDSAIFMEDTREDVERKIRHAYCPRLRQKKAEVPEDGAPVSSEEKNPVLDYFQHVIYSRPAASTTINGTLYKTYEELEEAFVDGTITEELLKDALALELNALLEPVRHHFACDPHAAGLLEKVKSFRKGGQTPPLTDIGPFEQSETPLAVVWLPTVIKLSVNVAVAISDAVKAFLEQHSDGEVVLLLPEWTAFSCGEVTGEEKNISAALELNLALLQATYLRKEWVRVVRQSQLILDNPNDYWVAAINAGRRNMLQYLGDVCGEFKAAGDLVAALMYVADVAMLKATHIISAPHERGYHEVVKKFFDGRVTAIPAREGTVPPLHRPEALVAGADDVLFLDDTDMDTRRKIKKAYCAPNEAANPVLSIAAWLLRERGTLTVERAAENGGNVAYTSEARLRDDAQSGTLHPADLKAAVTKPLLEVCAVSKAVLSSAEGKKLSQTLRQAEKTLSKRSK
Briefly: Trypanosoma cruzi tyrosyl tRNA synthetase (TcYRS) _High Tyrosine SOP. Further: in the data most compounds retested in dose-response had high values. Type of assay: functional. Particulars: 30 µM.

Assay [7] concerns the target T4, Tyrosyl-tRNA synthetase, putative (Trypanosoma cruzi (strain CL Brener)). Kind of assay: Trypanosoma cruzi tyrosyl tRNA synthetase (TcYRS) SOP. It counts as functional. The following applies: 30 µM.
Assay [8] addresses Chromo domain-containing protein 1 (Saccharomyces cerevisiae (strain ATCC 204508 / S288c) (Baker's yeast)) (UniProt P32657). Kind of assay: ScCHD-1 Enzyme Inhibition Assay. Further: in the data most compounds retested in dose-response had high values. Particulars: 30 µM. Type of assay: functional.

Chain of Chromo domain-containing protein 1 (Saccharomyces cerevisiae (strain ATCC 204508 / S288c) (Baker's yeast)) (P32657 whole entry, the tested form may be a part): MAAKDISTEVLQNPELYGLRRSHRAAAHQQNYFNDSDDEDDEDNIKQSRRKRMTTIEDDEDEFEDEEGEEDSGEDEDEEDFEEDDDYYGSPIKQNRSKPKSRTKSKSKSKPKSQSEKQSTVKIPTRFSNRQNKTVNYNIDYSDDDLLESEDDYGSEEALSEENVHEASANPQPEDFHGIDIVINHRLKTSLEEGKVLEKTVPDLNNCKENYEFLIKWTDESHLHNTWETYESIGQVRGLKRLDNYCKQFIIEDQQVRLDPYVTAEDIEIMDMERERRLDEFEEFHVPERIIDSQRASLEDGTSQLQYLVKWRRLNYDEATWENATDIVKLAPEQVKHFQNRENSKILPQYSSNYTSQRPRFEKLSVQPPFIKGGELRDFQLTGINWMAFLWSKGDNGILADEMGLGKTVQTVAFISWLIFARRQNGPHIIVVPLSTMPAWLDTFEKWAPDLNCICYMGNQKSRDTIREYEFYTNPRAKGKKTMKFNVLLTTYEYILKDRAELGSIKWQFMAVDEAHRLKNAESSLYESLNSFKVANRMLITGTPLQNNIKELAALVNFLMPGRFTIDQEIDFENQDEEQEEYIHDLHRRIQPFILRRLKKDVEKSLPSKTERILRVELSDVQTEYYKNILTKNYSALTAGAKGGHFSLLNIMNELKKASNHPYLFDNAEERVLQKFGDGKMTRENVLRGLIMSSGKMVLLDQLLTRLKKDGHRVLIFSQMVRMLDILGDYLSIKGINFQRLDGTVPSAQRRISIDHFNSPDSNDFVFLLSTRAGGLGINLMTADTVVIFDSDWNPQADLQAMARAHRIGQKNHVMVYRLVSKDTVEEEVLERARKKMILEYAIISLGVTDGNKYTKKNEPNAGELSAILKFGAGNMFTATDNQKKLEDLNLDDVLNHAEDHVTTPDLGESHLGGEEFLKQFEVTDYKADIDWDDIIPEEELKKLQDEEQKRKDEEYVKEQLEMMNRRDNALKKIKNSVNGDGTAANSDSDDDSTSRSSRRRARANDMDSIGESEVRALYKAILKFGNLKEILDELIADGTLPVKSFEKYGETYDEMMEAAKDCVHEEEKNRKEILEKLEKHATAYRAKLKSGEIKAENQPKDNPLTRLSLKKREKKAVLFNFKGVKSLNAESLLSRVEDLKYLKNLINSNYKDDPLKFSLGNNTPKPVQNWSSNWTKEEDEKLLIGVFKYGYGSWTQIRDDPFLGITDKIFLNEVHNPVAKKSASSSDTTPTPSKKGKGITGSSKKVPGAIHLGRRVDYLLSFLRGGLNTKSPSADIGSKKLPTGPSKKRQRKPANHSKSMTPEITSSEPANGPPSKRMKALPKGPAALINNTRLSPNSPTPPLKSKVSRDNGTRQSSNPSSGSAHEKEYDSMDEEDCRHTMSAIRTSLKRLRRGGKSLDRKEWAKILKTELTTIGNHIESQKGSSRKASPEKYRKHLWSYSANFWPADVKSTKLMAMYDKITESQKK
Chain of Sialic acid-binding Ig-like lectin 9 (Homo sapiens) (Q9Y336 whole entry): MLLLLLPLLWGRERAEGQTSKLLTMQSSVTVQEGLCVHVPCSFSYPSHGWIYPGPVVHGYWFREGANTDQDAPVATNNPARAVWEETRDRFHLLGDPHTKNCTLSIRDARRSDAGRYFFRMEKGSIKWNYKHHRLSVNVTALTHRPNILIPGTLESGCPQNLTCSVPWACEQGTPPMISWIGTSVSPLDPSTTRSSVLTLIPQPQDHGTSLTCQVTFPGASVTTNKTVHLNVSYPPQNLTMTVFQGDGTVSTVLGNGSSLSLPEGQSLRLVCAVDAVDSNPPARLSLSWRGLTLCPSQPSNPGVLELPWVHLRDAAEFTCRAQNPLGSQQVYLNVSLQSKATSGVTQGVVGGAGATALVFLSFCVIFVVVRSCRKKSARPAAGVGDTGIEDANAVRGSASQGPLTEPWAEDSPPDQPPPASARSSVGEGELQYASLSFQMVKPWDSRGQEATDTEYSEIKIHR
Chain of Protein translocase subunit SecA (Escherichia coli (strain K12)) (P10408 whole entry): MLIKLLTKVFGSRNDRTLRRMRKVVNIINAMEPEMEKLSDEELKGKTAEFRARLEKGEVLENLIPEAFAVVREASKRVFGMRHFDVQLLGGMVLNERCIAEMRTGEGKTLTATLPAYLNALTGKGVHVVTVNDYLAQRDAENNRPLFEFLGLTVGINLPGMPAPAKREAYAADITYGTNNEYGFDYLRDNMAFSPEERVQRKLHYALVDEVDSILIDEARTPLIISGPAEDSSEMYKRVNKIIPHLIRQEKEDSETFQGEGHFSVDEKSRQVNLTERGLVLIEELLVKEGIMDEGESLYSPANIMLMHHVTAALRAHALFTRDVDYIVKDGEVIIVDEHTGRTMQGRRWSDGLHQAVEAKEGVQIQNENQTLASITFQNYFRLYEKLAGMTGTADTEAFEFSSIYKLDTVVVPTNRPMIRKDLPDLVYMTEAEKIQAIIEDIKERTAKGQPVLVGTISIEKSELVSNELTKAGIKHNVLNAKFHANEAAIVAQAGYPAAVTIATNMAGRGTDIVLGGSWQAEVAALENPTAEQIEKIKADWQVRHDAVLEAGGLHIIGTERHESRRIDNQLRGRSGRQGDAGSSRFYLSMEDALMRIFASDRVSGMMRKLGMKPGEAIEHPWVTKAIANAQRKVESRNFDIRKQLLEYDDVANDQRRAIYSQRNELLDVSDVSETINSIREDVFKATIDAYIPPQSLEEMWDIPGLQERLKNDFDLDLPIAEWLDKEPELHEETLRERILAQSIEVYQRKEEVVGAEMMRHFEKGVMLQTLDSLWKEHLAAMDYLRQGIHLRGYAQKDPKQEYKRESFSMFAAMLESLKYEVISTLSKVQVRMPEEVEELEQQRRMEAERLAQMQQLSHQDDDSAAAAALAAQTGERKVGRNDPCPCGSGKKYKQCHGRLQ

With `O=C(N1CCCC1)N1CCC2(CCCN(CCOc3ccccc3)C2)C1` (stereo not given), the Percent Effect is -5.49% in assay [1]; 16.9% in [2]; -3.35% in assay [3]; -2.63% with Trypanosoma cruzi; -1.37% in [4]; 12.3% in assay [5]. Further, the Percent Effect was 15.5% in the assay listed under Homo sapiens, 1.93% in assay [6], 2.5% in assay [7] and -13.4% in [8].
As for `O=C(CCSc1ccc(F)cc1)NS(=O)(=O)c1ccc2c(c1)OCCO2`, the Percent Effect in assay [1] was -5.54%; in [2] it was -10.3%; in assay [3] it was -3.31%; in the assay with Trypanosoma cruzi, 4.22%; in assay [4], -2.05%; in assay [5], 13.1%. For the same compound, the Percent Effect in the assay listed under Homo sapiens was 1.97%; in assay [6], -11%; in assay [7], -1.21%; in assay [8], -2.81%.
For `c1ccc(OC2CCCC2)c(CNC2CCc3ncnn3C2)c1` (stereo not given), the Percent Effect in assay [1] was -3.8%; in assay [2], 10.3%; in assay [3], -13.9%; in the assay with Trypanosoma cruzi, 5.35%; in assay [4], 2.87%; in [5] it was 20.7%. For the same compound, the Percent Effect is 3.46% in the assay listed under Homo sapiens, 6.22% in assay [6], 18.1% in assay [7] and -3.21% in assay [8].
In the case of `CC(C)Oc1ncccc1CNC(=O)c1ccco1`, the Percent Effect in assay [1] was -4.42%; in [2] it was 16%; in [3], 0.422%; in the assay with Trypanosoma cruzi, 0.402%; in assay [4], 5.32%; in assay [5], 13.5%. Besides, the Percent Effect is 7.02% in the assay filed under Homo sapiens, 5.79% in assay [6], 17.9% in assay [7] and -8.28% in [8].
Take `O=C(CCOc1ccc(Cl)cc1)N1CCN(c2cnccn2)CC1`: the Percent Effect was -5.29% in assay [1]; 18.2% in [2]; 5.24% in assay [3]; -0.746% in the assay on Trypanosoma cruzi; 0.615% in assay [4]; 10.2% in [5]. Moreover, the Percent Effect in the assay filed under Homo sapiens is 25.2%; in assay [6], 9.8%; in [7], 21.2%; in assay [8], -8.03%.
Turning to `CNC(=O)[C@@H]1C[C@H]2CN(Cc3ccco3)C[C@H]2N1C`, the Percent Effect in assay [1] was -3.02%; in [2] it was -27.3%; in assay [3] it was -0.86%; in the assay with Trypanosoma cruzi it was -3.19%; in [4] it was 4.11%; in assay [5] it was 16.7%. For the same compound, the Percent Effect is -13.8% in the assay filed under Homo sapiens, 9.66% in assay [6], 12.5% in assay [7] and -2.19% in [8].
Consider `CC(C)N1CCCC2(CCN(C(=O)CCCn3cncn3)C2)C1=O` (stereo not given), for which the Percent Effect was -5.4% in assay [1]; 5.41% in [2]; 6.04% in assay [3]; 7.27% in the assay on Trypanosoma cruzi; -1.75% in assay [4]; 15.1% in assay [5]. Besides, the Percent Effect in the assay listed under Homo sapiens is 19.6%; in assay [6], 7.98%; in assay [7], 12.2%; in assay [8] it was -6.32%.
Regarding `COC1CCCN(Cc2nc(Cc3ccccc3F)no2)C1` (stereo not given), the Percent Effect in assay [1] was -7.36%; in assay [2], -5.41%; in [3], 1.17%; in the assay on Trypanosoma cruzi, 2.04%; in assay [4], 1.75%; in assay [5], 1.71%. The Percent Effect in the assay filed under Homo sapiens is 3.24%; in assay [6] it was 5.85%; in [7], 14.6%; in assay [8], 0.44%.
In the case of `O=C1C[C@H]2[C@@H](CCN2C(=O)Cc2cccs2)N1Cc1cccnc1`, the Percent Effect in assay [1] is -6.6%; in assay [2], 9.09%; in assay [3] it was -0.0705%; with Trypanosoma cruzi, -1.31%; in assay [4], -4.11%; in assay [5] it was 13.7%. Further, the Percent Effect in the assay filed under Homo sapiens is 8.33%; in assay [6], 6.76%; in [7] it was 7.5%; in [8], -3.4%.
As for `CC1(C)OCC(CNC(=O)c2cnn(-c3ccc(Cl)cc3)c2N)O1` (stereo not given), the Percent Effect in [1] is 2.19%; in assay [2], 17.3%; in assay [3], -9.2%; in the assay on Trypanosoma cruzi, -2.76%; in assay [4], -0.443%; in [5] it was 14%. Besides, the Percent Effect in the assay listed under Homo sapiens was 15.1%; in assay [6], -6.35%; in [7] it was 2.5%; in assay [8], -22.4%.
On to `CC(C)(C)n1ncc2c1NC(=O)CC2c1ccc(OCC(N)=O)cc1` (stereo not given), for which the Percent Effect in [1] was -6.78%; in assay [2], 5.41%; in assay [3] it was -0.0971%; in the assay on Trypanosoma cruzi it was 0.097%; in assay [4], 1.75%; in assay [5], 11.8%. In addition, the Percent Effect in the assay listed under Homo sapiens was -6.02%; in [6], 9.04%; in [7] it was 14.6%; in [8] it was -0.195%.
Consider `Cc1nn(C)c(N(C)C)c1CNCCNS(C)(=O)=O`, for which the Percent Effect in [1] is -1.65%; in assay [2] it was 10.3%; in [3], -0.784%; in the assay on Trypanosoma cruzi, 5.54%; in assay [4] it was 5.74%; in assay [5], 9.3%. Further, the Percent Effect is -6.32% in the assay listed under Homo sapiens, 7.18% in assay [6], 20.5% in assay [7] and -2.87% in assay [8].
